DRD3 antagonist: qHTS of D3 Dopamine Receptor Antagonist: qHTS. D(3) dopamine receptor (Homo sapiens), P35462. D3R cells, DiscoveRx beta-arrestin luminescence, antagonist mode; hits give low values. max response, negative = inhibition, %. 360,000 tested, 2.5% active. AID 652054, 2013; in the data active means max response below about -50%; inconclusive means no clear call, values can overlap the other calls; further: on the % scale 0 is the no-effect control and ±100 the full control effect
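Cells expressing the human receptor were seeded at 1500 cells/well, incubated overnight at 37 degrees C in 5% CO2, then exposed to library compounds with dopamine controls for 90 minutes at 37 degrees C before luminescent detection.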
D1 antag: Antagonist of Human D 1 Dopamine Receptor: qHTS. D(1A) dopamine receptor (Homo sapiens), P21728. HEK293 TREx D1 cells, calcium flux, dopamine EC80; hits give low values. activity change, negative = inhibition, % at 10 µM. 360,000 tested, 3.2% active. AID 504652, 2011; in the data active means activity change below about -30%; further: on the % scale 0 is the no-effect control and ±100 the full control effect
Target sequence (P21728 whole entry, looked up): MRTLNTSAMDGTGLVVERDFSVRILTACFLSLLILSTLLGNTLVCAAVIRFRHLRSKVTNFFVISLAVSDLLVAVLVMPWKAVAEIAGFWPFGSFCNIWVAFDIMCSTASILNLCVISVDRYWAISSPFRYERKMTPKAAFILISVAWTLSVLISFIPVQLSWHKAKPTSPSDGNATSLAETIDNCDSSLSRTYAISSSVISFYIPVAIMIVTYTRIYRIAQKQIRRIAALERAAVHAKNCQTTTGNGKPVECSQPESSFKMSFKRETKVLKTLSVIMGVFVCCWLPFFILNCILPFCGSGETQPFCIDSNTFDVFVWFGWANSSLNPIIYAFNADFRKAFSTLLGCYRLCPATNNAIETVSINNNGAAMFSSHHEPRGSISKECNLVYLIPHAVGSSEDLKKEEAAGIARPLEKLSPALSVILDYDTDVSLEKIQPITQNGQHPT
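Antagonism measured as reduced calcium response to an EC80 dopamine addition following 180 s compound pre-read; cells were inducible HEK293 Trex D1 plated overnight at 30 C, read kinetically at 1 cycle/sec.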
DRD3 agonist: qHTS of D3 Dopamine Receptor Agonist: qHTS | D(3) dopamine receptor (Homo sapiens), P35462 | D3R DiscoveRx beta-arrestin cells, luminescence, 90 min | max activation, % | 410,000 tested, 0.58% active; in the data active means max activation above about 30%; further: 0% is about no effect
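Cells at 1500/well, incubated overnight, then treated with pinned compounds (dopamine as control) for 90 min at 37 degrees C. DiscoveRx reagent added for 30 - 60 minutes at room temperature; luminescence read.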
D1 PAM: Potentiators of Human D1 Dopamine Receptor: qHTS; D(1A) dopamine receptor (Homo sapiens), P21728; HEK293 TREx D1 cells, calcium flux, dopamine EC20 potentiation; potentiation, % at 10 µM; 360,000 tested, 0.036% active; in the data active means potentiation above about 30%; further: 0% is about no effect
D1 agonist: Allosteric Agonists of the Human D1 Dopamine Receptor: qHTS. HEK293 T-REx D1 cells, calcium flux, agonist mode. activation, % at 2 µM. 360,000 tested, 1% active. AID 504660, 2011; in the data active means activation above about 30%; further: 0% is about no effect
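Inducible HEK293 T-REx D1 cells, force-coupled to calcium signalling, were plated at 4000 cells/well with tetracycline and held overnight at 30 C. After no-wash calcium dye loading, compound-evoked calcium rise over 180 s flagged agonists.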
The depositor's hits bear a star; ? = inconclusive; nt = not tested or not shown. Compounds with a hit are over-represented: about 6% of the library has one in this group of screens.

SMILES	DRD3 antagonist	D1 antag	DRD3 agonist	D1 PAM	D1 agonist
O=C(O)CN(CC(=O)O)CC1=CC2C(=CC1=O)Oc1cc(O)c(CN(CC(=O)O)CC(=O)O)cc1C21OC(=O)c2ccccc21 (configuration not stated)	nt	nt	2	nt	nt
COc1ccc(NC(=O)c2ccc3c(=O)n4nc(Nc5cc(C)ccc5C)sc4nc3c2)cc1	nt	-4	5	7	3
Cc1ccc(NC(=O)Nc2nnc(N(C)Cc3ccccc3)s2)cc1	nt	-17	-13	-4	1
Cc1cc(OCCN2CCOCC2)ccc1Cl	-24	-94*	2	-2	5
COc1ccc(OC)c(NC(=O)c2sc3nc(Cc4ccccc4)cc(C(F)(F)F)c3c2N)c1	26	0	11	-8	3
FC(F)Sc1ccc(NC(=S)N2CCN(c3ccccn3)CC2)cc1	2	-34*	5	-6	11
C=CC[N+]1([C@H]2C[C@H]3[C@@H]4CC[C@H]5C[C@H](OC(C)=O)[C@@H](N6CCCCC6)C[C@]5(C)[C@H]4CC[C@]3(C)[C@H]2OC(=O)CC)CCCCC1	nt	nt	-13	nt	nt
COc1ccc(OC)c(NC(=O)c2cc3c(s2)-c2ccccc2SC3)c1	nt	5	0	-2	5
O=[N+]([O-])c1ccc2nc(NN=Cc3ccc(O)cc3)sc2c1	-52*	nt	-4	nt	nt
CC(C)C(=O)Nc1cccc(NC(=O)c2cccc(Br)c2)c1	9	-32*	3	-11	5
COc1cccc(C2NC(C)(C(=O)O)C3C(=O)N(C(C)C)C(=O)C23)c1O (configuration not stated)	-53*	-9	4	nt	4
CCCc1nc2c(s1)CCc1onc(-c3ccc(Cl)cc3)c1-2	6	6	25	1	6
O=C(CCCN1CCC(NC(=O)c2ccccc2)CC1)c1ccc(Cl)cc1	?	-19	-17	-6	2
N#Cc1nc(-c2ccc(OCc3ccccc3)cc2)oc1N1CCC(C(N)=O)CC1	30	-36*	-1	-6	14
CSc1ccccc1NC(=O)Nc1ccc(F)c(Cl)c1	-13	-32*	-24	-4	9
OC(CCCN1CCCCC1)(c1ccccc1)c1ccc(C(F)(F)F)cc1 (configuration not stated)	-99*	nt	-23	nt	nt
CCN(C(=O)CCS(=O)(=O)c1cc2c(cc1C)NC(=O)CO2)c1cccc(C)c1	nt	13	2	-2	-1
CCOc1cc(CNC(=O)C2CCN(c3nc4ccccc4[nH]3)CC2)cc(OCC)c1OCC	nt	-23	5	-3	2
CCN(CC)CCCCN1c2ccccc2Sc2ccccc21	-107*	-12	-13	-4	35*
COc1ccc(N(C)C(=O)c2cc3c(Cl)nc4ccccc4c3s2)cc1	15	-10	66*	0	4
CCOC(=O)C1(CCc2ccccc2)CCN(Cc2ccccn2)CC1	-19	-11	-17	-4	5
CC1CCN(CCOCCOc2ccc(Cl)cc2Br)CC1	-88*	-4	-28	-13	6
CCOC(=O)c1sc(NC(=O)CSc2nccc(C)n2)c(C#N)c1C	-5	nt	-2	-1	4
CCCCN(C)CCNC(=O)C1CCN(c2nc3ccc(CC)cc3s2)CC1	nt	-55*	-15	1	65*
COc1ccc(C2C(C#N)=C(N)N(c3sc4c(c3C#N)CCCC4)C3=C2C(=O)CC(C)(C)C3)cc1 (configuration not stated)	-8	1	-1	-9	2
SMILES	DRD3 antagonist	D1 antag	DRD3 agonist	D1 PAM	D1 agonist
CCc1ccc(-n2nc3ccc(NC(=O)COc4ccc(OC)cc4)cc3n2)cc1	nt	4	1	1	5
COc1ccc(N(C(=O)CNC(=O)c2cccs2)C(C(=O)NCC2CCCO2)c2ccccc2)cc1 (configuration not stated)	4	-13	13	-6	30
COc1cc(CNCc2ccccn2)ccc1OCC(=O)NC1CCCCC1	-25	3	-21	0	0
N#CC(C#N)=C(N)/C(C#N)=C/c1cc(O)c(O)c(O)c1	1	-20	7	2	30*
CCCCn1nnnc1C(c1ccc(OC)cc1)N1CCN(C/C=C/c2ccccc2)CC1 (configuration not stated)	-107*	nt	-19	nt	nt
O=C(COC(=O)c1ccc(Cl)cc1)NC1CCCCCC1	1	-18	0	nt	5
COc1cccc(NC(=O)c2nnn(Cc3ccc(Br)cc3F)c2N)c1	14	4	-5	4	39*
FC(F)(F)c1cccc(N2CCN(Cc3nnc(-c4ccc5c(c4)OCO5)o3)CC2)c1	nt	-18	-8	-3	10
COc1ccc(CC(=O)NCc2ccccc2)cc1	-5	-9	9	-4	2
CCN(CC)CCCNC(=O)c1cc2c(Cl)nc3ccccc3c2s1	-54*	13	-28	-1	0
COc1ccc(-c2cc(NCc3ccc(C)cc3)n3cnnc3n2)cc1	nt	-8	2	-2	0
Cc1ccc(OCCCn2ccnc2)c([N+](=O)[O-])c1	-9	-6	0	1	1
Cc1ccccc1CS(=O)(=O)CCC(=O)NCCN1CCN(c2cccc(Cl)c2)CC1	-54*	-32*	-10	-7	11
CCC1(C)Cc2nc3[nH]c(=S)n(-c4ccc(C)cc4)c(=O)c3cc2CO1 (configuration not stated)	6	-2	2	7	2
Cc1cccc(Cl)c1OCCN1CCCC1	?	-41*	-10	-6	1
CCOC(=O)c1ccccc1Nc1cc(C)nc2nc(-c3ccco3)nn12	nt	-32*	9	2	74*
O=C1C(Cl)=C(NC(=O)c2ccccc2)C(=O)C(Cl)=C1NC(=O)c1ccccc1	-71*	-1	-37	-4	1
O=C(NCc1ccc(F)cc1)c1ccc2c(c1)nnn2C1CCCC1	nt	-19	-12	-2	11
Cc1ccc(S(=O)(=O)N(C)C)cc1NC(=O)C1CCN(C(=O)Nc2ccccc2)CC1	-1	-34*	-9	-6	2
CCN(CC)S(=O)(=O)c1ccc(NC(=O)c2c(C)oc3ncnc(N4CCOCC4)c23)cc1	nt	-10	3	-2	0
CCC(=O)Nc1cccc(NC(=O)c2ccc(C)cc2Cl)c1	2	-46*	-2	-4	0
O=C1c2ccccc2C2(c3ccccc3)N1CCN2C(=O)C(Cl)(Cl)Cl (configuration not stated)	-16	-7	1	-3	0
CN1C(=O)Cc2cc(S(=O)(=O)CCC(=O)N3CCN(c4cccc(Cl)c4)CC3)ccc21	nt	-16	-9	-3	1
CCOc1ccc(S(=O)(=O)Nc2nc3ccccc3nc2-n2ccc(=NC(=O)c3ccccc3C)cc2)cc1	15	-19	18	-9	62*
CC(=O)c1c(O)cc(O)c(C(C)=O)c1O	30	-45*	13	-7	3
CN(C)CCCN(C(=O)c1ccc(C(=O)c2ccccc2)cc1)c1nc2ccc(F)cc2s1	?	-33*	-3	-10	70*
CCc1ccc(/C=C2/SC(=S)N(CCCC(=O)Nc3ccccc3C(=O)O)C2=O)cc1	14	-32*	13	-1	0
O=C(c1cc2c(s1)-c1ccccc1OC2)N1CCc2ccccc2C1	-7	-54*	-4	-8	1

Compound activity deposited in PubChem by National Center for Advancing Translational Sciences (NCATS).
